Source: PubChem (National Center for Advancing Translational Sciences (NCATS))
Pf growth 48h – inhibits P. falciparum growth in the first generation, 48 h | AID 504832 | Potency, µM (doses to about 28.7 µM), most hits filed as inhibitors | 5.9% of 310,000 active | P. falciparum luciferase growth in erythrocytes, 48 h
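A one-generation exposure of luciferase-tagged malaria parasites in RPMI 1640/Albumax erythrocyte culture, 37 C and 5% CO2. Inhibition is inferred from decreased luminescence after adding detection reagent.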
Lassa entry inh – blocks Lassa virus binding to or entry into cells. Lassa virus pseudotype entry inhibition, cell reporter. Potency, µM (highest dose often 37.9 µM), usual class: inhibitors. 1.2% of 300,000 active. AID 540256; calls by dose curve; tested in HEK293 cells; note: nearly all actives have a fitted effect of over 50% in size
HCMV inh – blocks human cytomegalovirus replication; HFF cells, HCMV-luciferase reporter, 72 h; active compounds read low; activity change, negative = inhibition, % at 57.5 µM; 4.5% of 410,000 active; in the data active = activity change below about -60%; inconclusive = no clear call, values can overlap the other calls; inactive = above about -39%
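Two compound doses tested in HFFs infected with HCMV-luciferase, MOI 1 PFU/cell, 72 h at 37C. Lysate luminescence read with OneGlo; data normalized against buffer-only and 10uM Salinomycin inhibitor controls.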
HCV inh – inhibitors of hepatitis C virus infection. Huh7.5.1 HCVcc-Cre infection, luciferase reporter, 44 h. Potency, µM (titrated, usually from 41.8 µM), most hits filed as inhibitors. 3.4% of 340,000 active. AID 651820
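Infectious HCVcc-Cre (~0.5 moi) was added to cells just after compound, with cells seeded 4 h earlier at 1,000 per well. Luciferase activity after 44 h culture reported infection; substrate was incubated 15 min at room temperature before reading.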
Marburg entry inh – inhibitors of Marburg virus binding or cell entry; AID 540276; 1.8% of 300,000 active; Potency, µM (titrated, usually from 37.8 µM), actives largely listed as inhibitors; Marburg virus pseudotyped entry inhibition, cell reporter; calls by dose curve; tested in HEK293 cells
Pf growth 96h – P. falciparum growth inhibition at 96 hour, primary screen for plastid delayed-death inhibitors | Potency, µM (titrated, usually from 28.7 µM), hits mostly inhibitors | 6.9% of 320,000 active | P. falciparum luciferase reporter growth, 96 h
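Infected RBCs, 2% Hct / 0.05% parasitemia final; luciferase-reporter P. falciparum; cpd 96 h, 37 C, 5% CO2; luciferase detection reagent; luminescence.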
Each line names hits and unclear results; the compound was inactive in the other large screens; ! = not active in a repeat. This is a sample that favours compounds with a hit; in the whole collection about 14% have one here. Unless noted, calls come from the whole dose curve; as a rule, active = well fitted inhibition curve with a large enough effect; inconclusive = small, poorly fitted or top-dose-only effect, or another doubt; inactive = no such curve, though single readings can be large or run the other way.

COc1cccc(N2CCN(C(=O)c3cc(-c4ccccc4)nc4c3cnn4C(C)C)CC2)c1	HCV inh 11µM (no result: Pf growth 48h, Lassa entry inh, Marburg entry inh, Pf growth 96h)
Cc1cc(NCCN2CCOCC2)n2nc(C)c(-c3ccc(Cl)cc3)c2n1	Lassa entry inh inconclusive, HCV inh 10µM, Marburg entry inh inconclusive, Pf growth 96h inconclusive
CCOC(=O)C(C(=O)OCC)C(C(=O)OCC)N1CCOCC1 (configuration not stated)	HCMV inh -105, HCV inh inconclusive, Marburg entry inh inconclusive (no result: Pf growth 48h)
CCOc1ccc(OCCN2C(=O)c3ccccc3C2=O)cc1	Pf growth 48h inconclusive, Pf growth 96h 13µM (no result: Lassa entry inh, HCMV inh, Marburg entry inh)
NC(=O)CC(NC(=O)Cc1ccc(Br)cc1)c1ccc(N2CCN(c3ccccc3)CC2)c([N+](=O)[O-])c1 (configuration not stated)	Pf growth 48h inconclusive, HCMV inh -61.5, HCV inh inconclusive, Pf growth 96h inconclusive (no result: Lassa entry inh, Marburg entry inh)
COc1cccc(C(=O)Nc2cnc(NC(=O)c3ccco3)cc2C)c1	Pf growth 96h 5.22µM
Cc1ccc(Nc2ncc(C(=O)NCCCN3CCN(C)CC3)c3ccccc23)cc1Cl	Pf growth 48h inconclusive, Lassa entry inh inconclusive, HCV inh 10µM, Marburg entry inh inconclusive
CCOC(=O)N1CCC(c2nc3ccccc3[nH]2)CC1	Pf growth 96h 9.28µM (no result: Pf growth 48h)
Cc1ccc(S(=O)(=O)CC(O)COc2ccc(C#N)cc2)cc1 (configuration not stated)	HCMV inh -70
N#CC1=C(N)Oc2cc(N)ccc2C1c1ccsc1 (configuration not stated)	Pf growth 96h 10µM
COc1ccc2c(Sc3ccccc3)c(C(=O)NCC(C)c3ccccc3)[nH]c2c1 (configuration not stated)	none (no result: Pf growth 48h, HCV inh, Pf growth 96h)
O=C(NCCCN1CCOCC1)c1cc(-c2ccccc2)nc2ccccc12	Pf growth 48h inconclusive
COc1ccccc1OCC(=O)Nc1sc2c(c1C(=O)NCC1CCCO1)CCC2 (configuration not stated)	Pf growth 48h 13.1µM, HCMV inh inconclusive, HCV inh 0.891µM, Marburg entry inh inconclusive, Pf growth 96h 10.4µM
Cc1cccc(-n2c(C)nc3cc(C(=O)NCCC4=CCCCC4)ccc32)c1	none (no result: Pf growth 48h, HCV inh, Marburg entry inh, Pf growth 96h)
O=C(c1cc2ccccc2oc1=O)N(Cc1ccccc1F)C1CCS(=O)(=O)C1 (configuration not stated)	Pf growth 96h 5.2µM (no result: Lassa entry inh, Marburg entry inh)
O=C(CS(=O)(=O)c1ccc(Cl)cc1)Nc1nc2ccc(Br)cc2s1	HCMV inh inconclusive (no result: Pf growth 48h, HCV inh, Marburg entry inh, Pf growth 96h)
CCCCCOc1ccc(CSC(=N)N)cc1[N+](=O)[O-]	Pf growth 48h inconclusive, Lassa entry inh inconclusive, HCV inh inconclusive, Marburg entry inh inconclusive, Pf growth 96h 0.465µM
N=c1oc2c3c4c(cc2cc1C(=O)Nc1ccccc1)CCCN4CCC3	Lassa entry inh inconclusive, HCV inh 7.9µM, Pf growth 96h 13µM (no result: Pf growth 48h, HCMV inh)
O=C(CCSc1ccccc1)NCC1CCCO1 (configuration not stated)	none (no result: Pf growth 96h)
O=c1c2c3nc4ccccc4nc3n(-c3ccc4c(c3)OCCO4)c2ncn1C1CCCC1	Pf growth 48h 8.28µM, Lassa entry inh inconclusive, HCMV inh -77.4, Marburg entry inh inconclusive (no result: Pf growth 96h)
Cc1cc(C(C)(C)C)oc1C(=O)N(CC(=O)NC1CCCC1)c1ccc(F)cc1	Pf growth 48h inconclusive, Lassa entry inh inconclusive, HCV inh inconclusive, Pf growth 96h inconclusive
O=c1c2sccc2n(Cc2cc(=O)n3ccccc3n2)c(=O)n1-c1ccccc1	Pf growth 96h 4.65µM
NC(=O)C1CCN(C(=O)c2ccc3nc(N4CCCCC4)sc3c2)CC1	Marburg entry inh inconclusive
Cc1ccc(Nc2cc(C(=O)NCCCN3CCOCC3)c3ccccc3n2)cc1C	HCV inh 22µM (no result: Lassa entry inh, Marburg entry inh)
CC1=C(C)C(=O)C(N2CCOCC2)=CC1=O	Pf growth 48h inconclusive, HCMV inh -68, Pf growth 96h inconclusive (no result: Lassa entry inh)
CN(c1ccccc1)S(=O)(=O)c1ccc(C(=O)NCc2ccc(F)cc2)cc1	none (no result: Pf growth 48h, Lassa entry inh, Marburg entry inh, Pf growth 96h)
Cc1ccc(C)c(Nc2cc(C(=O)NCCCN(C)C3CCCCC3)c3ccccc3n2)c1	HCMV inh inconclusive, Marburg entry inh inconclusive (no result: Pf growth 48h, HCV inh, Pf growth 96h)
CCC1CCCCN1CCCNC(=O)c1ccc2c(c1)N(Cc1cccc(Cl)c1)C(=O)c1ccccc1S2(=O)=O (configuration not stated)	Lassa entry inh inconclusive, HCMV inh -98 (no result: Pf growth 48h, HCV inh, Marburg entry inh, Pf growth 96h)
Cc1c(C(=O)NNC(=O)c2ccccc2O)oc2ccc(Br)cc12	Lassa entry inh inconclusive (no result: Pf growth 48h, Pf growth 96h)
CCCC(c1nnnn1C1CCCCC1)N1CCN(C(=O)c2ccco2)CC1 (configuration not stated)	Pf growth 48h 3.7µM
Cc1ccc2nc(C3CCCN(C(=O)NCc4ccccc4)C3)[nH]c2c1 (configuration not stated)	none (no result: Pf growth 96h)
C=C(c1ccccc1C)[n+]1ccccc1	Pf growth 48h 4.7µM, HCV inh inconclusive, Pf growth 96h 1.7µM
COc1ccccc1Cc1nc2ccccc2nc1SCC(=O)N(C)c1ccc(F)cc1	none (no result: Pf growth 48h, HCV inh, Marburg entry inh, Pf growth 96h)
Nc1c(C(=O)OCC2CCCO2)c2nc3ccccc3nc2n1-c1ccc2c(c1)OCCO2 (configuration not stated)	Pf growth 48h inconclusive, HCMV inh -66.0, HCV inh inconclusive (no result: Pf growth 96h)
O=C1NC(c2cccc3ccccc23)Nc2ccccc21 (configuration not stated)	Lassa entry inh inconclusive, HCMV inh -69, Marburg entry inh inconclusive (no result: Pf growth 48h, Pf growth 96h)
CCCCNC(=S)NCc1ccc2[nH]c3c(c2c1)CCCC3	HCV inh inconclusive (no result: Lassa entry inh, Marburg entry inh)
CC(CC(=O)Nc1ccc(S(=O)(=O)N2CCOCC2)cc1)c1ccccc1 (configuration not stated)	Pf growth 48h 3.3µM
